# Results: PubChem BioAssay AID598 (SRMLSC, 2007)
# Among all 85,000 compounds or so, about 5,100 (6%) were called active. Many of the other results were omitted from the sample, so actives are more common in it than they were. Unmarked numbers belong to inactive results.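 Rule for the calls: active = viability at or below 40%; inactive = viability above 40%.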
# Assay: proliferation blockers of H69AR lung cancer cells, primary screen, cell-based, human, 86K library (AID 598);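 note: multidrug resistant small cell line overexpressing MRP-1 efflux transporter; 100% = mean luminescence of untreated control wells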
# Conditions: H69AR lung tumor viability, ATP luminescence, 72 h; at 10 µM; hits give low values
row,SMILES,viability
1,CCOc1ccc(Cn2nnc(C(=O)NCc3ccccc3)c2N)cc1,90.5%
2,CC(C)C(OC(=O)c1cccs1)C(=O)NC1CCCCC1 (stereo not drawn),101%
3,O=C(Cc1ccc(-n2c(=O)c3sccc3n(Cc3ccc(F)cc3)c2=O)cc1)NCc1ccco1,51%
4,Fc1ccc2nc(N3CCCCC3)sc2c1,90%
5,c1coc(-c2nc3nc4ccccc4n3nc2-c2ccco2)c1,82.6%
6,CCn1cc(C(=O)NCC2CCCO2)c(=O)c2cc(S(=O)(=O)N3CCCCC3)ccc21 (stereo not drawn),87.7%
7,CC(=O)Nc1ccc(S(=O)(=O)N2CCN(C(=O)c3ccccc3F)CC2)cc1,85.2%
8,CCOC(=O)C1=C(CSc2nnnn2C)N(C)C(=O)NC1c1ccccc1 (stereo not drawn),93.1%
9,O=C(CCS(=O)(=O)c1ccccc1)Nc1nc2c(s1)CCCC2,17.5% (active)
10,CCCCCOC(=O)c1ccc(N2C(=O)C3C4C=CC(C4)C3C2=O)cc1 (stereo not drawn),95.1%
11,CCN1CCN(Cc2c(O)ccc3c(=O)c(-c4ccc(OC)c(OC)c4)c(C(F)(F)F)oc23)CC1,104%
12,COc1ccc(-c2n[nH]c(C)c2-c2ccc(OC)c(OC)c2)c(O)c1,14.9% (active)
13,O=C(OCC#CCSc1nnc(-c2ccncc2)o1)c1sc2ccccc2c1Cl,2.76% (active)
14,CCN(CC)C(=O)CC1(c2ccccc2OC)CCOC(C(C)C)C1 (stereo not drawn),86.8%
15,CN(Cc1ccccc1)C(=O)COc1ccccc1,97.9%
16,Cc1ccc(-n2c(CNc3ccc(F)cc3)nnc2SCC(=O)N2CCOCC2)cc1,92%
17,CCn1c(=O)cc(O)c2ccccc21,83.1%
18,c1ccc(Nc2nc(N3CCOCC3)c3ccccc3n2)cc1,95.8%
19,CN(C)C(=O)c1cc(Br)ccc1Cl,100%
20,CC(NC(=O)CSc1nc2c(cc1C#N)CN(C)CC2)c1ccccc1 (stereo not drawn),15.6% (active)
21,CCN1C(=O)/C(=C\N2CCOCC2)SC1=S,86.2%
22,CCC(C)c1ccc(O)c(/C=N/O)c1 (stereo not drawn),21.6% (active)
23,CC(C)(C)c1cc(=O)n2c(nc3ccccc32)[nH]1,75.5%
24,CCCNC(=O)c1ccc(Cl)c(Cl)c1,96%
25,Cc1ccc(OCC(O)CN2CCN(CC(O)COc3ccc(C)cc3Cl)CC2)c(Cl)c1 (stereo not drawn),1.96% (active)

row,SMILES,viability
1,CCn1c(Cc2cccs2)nnc1SCC(=O)c1ccc(C)cc1,84.1%
2,Cn1c(CCN2CCCCCC2)nc2cc(NC(=O)Nc3ccccc3)ccc21,9.15% (active)
3,CCn1c(Cc2ccccc2)nnc1SCC(=O)Nc1ccccc1,90%
4,O=C(c1cccc(F)c1)N1CCC(O)(c2cccnc2)CC1,88.1%
5,O=C(COC(=O)c1ccc2c(c1)OCCO2)NCc1ccccc1,92.1%
6,COC(=O)CNS(=O)(=O)c1ccc(OC)cc1,91.5%
7,CCN(CC)Cc1cc(C(C)=O)ccc1O,98.5%
8,Cc1nn(C(C)CC(=O)O)c(C)c1C (stereo not drawn),98.2%
9,Cc1coc2c(O)cc3c(c12)OC1(N2CCCCC2)C(=O)NCCCC31 (stereo not drawn),1.27% (active)
10,Cn1c(=N)n(CC(O)c2ccccc2)c2ccccc21 (stereo not drawn),80.7%
11,COc1ccccc1NC(=O)CSc1nc2sc(C)c(C)c2c(=O)n1Cc1ccco1,58.9%
12,CCC/C(O)=C1\C(=O)CC(C)(C)CC1=Nc1ccccc1OC,28.2% (active)
13,CCn1c(SCC(=O)Nc2ccc(S(=O)(=O)Nc3onc(C)c3C)cc2)nnc1-c1ccccc1,98.3%
14,CC1(C)COC(c2cccn2Cc2ccccc2Cl)=N1,104%
15,CCc1ccc(CNC(=O)C2CCCN(c3nc4ccccc4o3)C2)cc1 (stereo not drawn),92.4%
16,COc1ccc(C2(CNC(=O)C(c3ccccc3)c3ccccc3)CCOCC2)cc1OC,74.8%
17,COC(CNC(=O)Cn1ncc2ccsc2c1=O)OC,101%
18,CCCc1nc2sc3c(c2c(=O)n1NC(=O)CCCl)CCCC3,36% (active)
19,O=C(NCCOc1ccccc1)c1ccccc1,91.4%
20,CC(=O)CCS(=O)(=O)c1ccc(C)c(C)c1,1.25% (active)
21,O=C(c1cc(-c2cccs2)on1)N1CCCCC1,97.2%
22,COC(=O)c1cccc(N(C(=O)c2ccco2)C(C(=O)NC2CCCC2)c2ccco2)c1 (stereo not drawn),32.4% (active)
23,CC(C)NS(=O)(=O)c1ccc(NC(=O)C2CCCCC2)cc1,109%
24,CC(C)(C)N1CC(c2nc3ccccc3n2Cc2ccc(F)cc2)CC1=O (stereo not drawn),79.4%
25,CC(c1ccco1)N(C(=O)Nc1ccccc1)C1CCCCC1 (stereo not drawn),77.7%

row,SMILES,viability
1,COC(=O)CCSc1cc([N+](=O)[O-])cc2c1c(C1OCCS1)nn2-c1ccccc1 (stereo not drawn),98.2%
2,Cn1nc(-c2ccccc2)c(CSc2cccc(Cl)c2)c1Cl,22% (active)
3,CN(Cc1ccccc1)C(=O)CCNC(=O)Cn1cnc2ccccc2c1=O,93.7%
4,COCCCn1c2nc3ccccc3nc2c2c(=O)n(Cc3ccc(Cl)cc3)c(C)nc21,64.8%
5,CCSc1nc(-c2ccc(OC)cc2)cc(-c2ccc(OC)cc2)c1C#N,88%
6,Cc1cc(C)c2c(c1)cc(C)c1nnc(SCC(=O)Nc3cc(C)on3)n12,16.8% (active)
7,O=C(CN1C(=O)CC(c2ccccc2)=Nc2ccccc21)NC1CCCCC1,77.6%
8,O=S(=O)(NN=C1CCCCCCC1)c1ccc(Br)cc1,88.9%
9,N#Cc1ccc(CSc2nnc(-c3ccccn3)n2-c2ccc(Cl)cc2)cc1,62%
10,COc1ccc(S(=O)(=O)N2CCC(C(=O)N3CCc4ccccc4C3)CC2)cc1OC,88.7%
11,CC(=O)c1ccc(OCCN2CCOCC2)cc1,85.9%
12,O=C(CCCn1c(SCC(=O)c2ccccc2)nc2ccccc2c1=O)NCC1CCCO1 (stereo not drawn),76.5%
13,CCCSc1nc2c(c(=O)[nH]c(=O)n2C)n1CCc1ccccc1,74%
14,COC(=O)CSc1nc2c(c(C3CC=CCC3)c1C#N)CCC2 (stereo not drawn),65.3%
15,Cc1ccnc(-n2sc3ccccc3c2=O)n1,1.54% (active)
16,O=C(NC1CCCC1)C(c1ccccn1)N(C(=O)c1csnn1)C1CCCC1 (stereo not drawn),81.2%
17,COc1ccc2[nH]c(=O)c(CN(Cc3nnnn3CCc3ccccc3)CC3CCCO3)cc2c1 (stereo not drawn),67.1%
18,CCC(=O)Nc1ccc(S(=O)(=O)NCC2CCCO2)cc1 (stereo not drawn),90.7%
19,N=c1c2c(-c3ccccc3)c(-c3ccccc3)n(Cc3ccccc3)c2ncn1CCCO,0.82% (active)
20,CCC(C(=O)NCc1ccc(OC)cc1)n1nc(C)n2c(cc3occc32)c1=O (stereo not drawn),80.3%
21,Cc1cccc(Cn2c(N3CCN(c4ccccc4)CC3)nc3c2c(=O)n(C)c(=O)n3C)c1,72.4%
22,Cc1cc(C)nc(-n2nc(C)cc2NC(=O)c2ccc(Br)o2)n1,36.5% (active)
23,Nc1ccc(C(=O)OCC(=O)NC2CCCc3ccccc32)cc1[N+](=O)[O-] (stereo not drawn),63.4%
24,COc1ccc(C(=O)OCC(=O)NCC2CCCCC2)cc1S(=O)(=O)N1CCCc2ccccc21,72.3%
25,CCOC(=O)CN1C(=O)C(O)(CC(=O)c2ccccn2)c2ccccc21 (stereo not drawn),46.4%

row,SMILES,viability
1,CC(C)c1ccc(NC(=O)NC2CCCCC2)cc1,25.6% (active)
2,O=C1C=C(c2ccc(Cl)cc2)C(=O)N1Nc1ccccc1,1.17% (active)
3,COc1ccc(C2CC(=O)Nc3cc(C)c(C)cc32)c(OC)c1OC (stereo not drawn),78.6%
4,N#C/C(=C\c1ccccc1)c1n[nH]c(Cn2cncn2)n1,96.8%
5,CC(=O)Oc1ccc(NC(=O)CCC2CCCCC2)c(C(=O)O)c1,101%
6,CCN(CC(=O)NC1CCS(=O)(=O)C1)c1nc(-c2cccnc2)nc2ccccc12 (stereo not drawn),89.7%
7,Clc1ccc(-n2nnnc2-c2cnc(-c3ccccn3)nc2-c2cccs2)cc1,18.2% (active)
8,Cc1ccc(S(=O)(=O)c2c(COC(=O)c3cccc(Cl)c3)c(-c3ccccc3)nn2C)cc1,87.9%
9,O=C(CCS(=O)(=O)c1cccc2nsnc12)N1CCN(c2ccccc2F)CC1,91%
10,CCCCCCc1cc2cc(-c3nnc(-c4ccccc4)o3)c(=O)oc2cc1O,9.42% (active)
11,COc1ccccc1NC1=NC2(CCCC2)N=C(N)N1,91.5%
12,COC(=O)c1ccccc1Sc1c(/C=N/OCc2ccc(Cl)cc2)c(C(F)(F)F)nn1C,79.2%
13,Cc1ccc(C(=O)N2CCCC2)c(F)c1F,87.4%
14,CCC(=O)Nc1ccc2c(c1)nc(CCN1CCN(C)CC1)n2C,74.1%
15,CCSc1nnc(NC(=O)c2ccc(C)cc2)s1,103%
16,Cc1ccccc1OCCC(=O)Nc1c(C)n(C)n(-c2ccccc2)c1=O,91%
17,O=C(O)c1ccc(COCC(F)(F)F)cc1,98.2%
18,COc1ccc(NC(=O)CSc2nc(NS(=O)(=O)c3ccc(C)cc3)cc(=O)[nH]2)cc1,109%
19,COC(=O)c1sc(NC(=O)c2ccc(OC)cc2OC)nc1C,69.8%
20,Cc1cccc(N(C(=O)c2ccc(CN3CCOCC3)o2)C(C(=O)NC2CCCCC2)c2ccc(F)cc2)c1 (stereo not drawn),103%
21,COC(=O)C(NC(C)=O)(Nc1nc2c(s1)CCCC2)C(F)(F)F (stereo not drawn),91.5%
22,O=C(N/N=C/c1ccc(O)cc1)/C(=C/c1ccc([N+](=O)[O-])cc1)NC(=O)c1ccccc1,88.2%
23,Cc1cc(=O)oc2ccc(OCC(=O)O)cc12,97.4%
